The text below walks through data of PubChem BioAssay AID1985 (Southern Research Specialized Biocontainment Screening …, 2009).

Molecules are shown by their SMILES. About 1,000 (43%) of roughly 2,300 compounds were called active. How the calls were made is not given here. So high a share suggests a set chosen from earlier hits. The list shows a part of the results. Entries that show only a call come without a potency. Potency and affinity values are given separately.

This assay is described as follows: modified counter assay using GFP fluorescence, PhoP regulon inhibitor project, dose response (AID 1985). Conditions: S. Typhi, 4 h; series mostly up to 150 µM.
For `CC(C)(C)n1nc2c(c1NC(=O)c1ccccc1)CS(=O)(=O)C2`, the call was inactive.
In the case of `Cc1ccc(C)c(OCC(=O)Nc2cccc(C(=O)O)c2)c1C` it was “inactive”.
As for `Cc1cc(C)c[n+](CC(=O)c2ccc(NC(=O)c3ccccc3)cc2)c1`, the entry is “inactive”; as for `Cc1c(-c2ccccc2)[n+](=O)c2c(n1[O-])CCCC2`, “inactive”.
As for `Cn1c(CCN2CCN(c3ccccn3)CC2)nc2cc(NC(=O)COc3ccccc3)ccc21`, the entry is “inactive”; as for `O=c1c2ccccc2nc2n1CCc1c-2[nH]c2ccccc12`, “inactive”; as for `COc1cc(/C=C(/C#N)C(=O)Nc2ccccc2)c(Br)cc1OCc1ccc(C(=O)O)cc1`, “inactive”.
Regarding `CCC(=O)N1CCc2cc(S(=O)(=O)NCCCN3CCN(Cc4ccccc4)CC3)ccc21`, the outcome was inactive.
In the case of `CCNC(=S)Nc1cc(-c2ccc(Cl)cc2)[nH]n1` it was “inactive”; in that of `CCn1nnnc1SCC(=O)c1cc(Cl)ccc1OC`, “inactive”; in that of `CC1CCC(C(C)C)C(OC(=O)C[n+]2cc(-c3ccc(Cl)cc3)n3c2CCC3)C1` (stereo not drawn), “inactive”.
As for `CC1CCC(C(C)C)C(OC(=O)Cn2c(-c3ccc(Br)cc3)[n+](C)c3ccccc32)C1` (stereo not drawn), the entry is “inactive”; as for `COc1ccc(OC)c(C(=O)c2ccc(C(=O)O)cc2)c1`, “inactive”.
As for `COC(=O)c1ccc(OC(=O)c2cccnc2)cc1`, the entry is “inactive”; as for `Cc1ccc(NC2=C(Cl)C(=O)OC2OC(=O)c2ccco2)c(C)c1` (stereo not drawn), “inactive”.
As for `COc1ccc(N(C(=O)c2cccnc2)S(=O)(=O)c2cccc([N+](=O)[O-])c2)cc1`, the call was inactive.
In the case of `COC(=O)c1cn(C(=O)c2ccco2)c2ccccc12`, the compound was called inactive.
As for `CCN(C1CCCCC1)S(=O)(=O)c1ccc(OC)c(C)c1`, the entry is “inactive”; as for `CSC1=NC2(C)CCCCC2C12C=CC(=O)C=C2` (stereo not drawn), “inactive”; as for `Cc1cc(NC(=O)CSc2nnc(-c3cccnc3)n2N)no1`, “inactive”.
Consider `COc1ccc(C(=O)CSc2nnc(-c3cnccn3)n2Cc2ccco2)cc1`, for which the call was inactive.
In the case of `Cc1cc(C)c(CSc2ncnc3nc[nH]c23)c(C)c1`, the compound was called inactive.
As to `Cc1nc2ccc(NC(=O)c3cccc(C(F)(F)F)c3)cc2o1`, the compound was called inactive.
As for `CC(=O)c1ccc(NC(=S)NC(NC(=O)c2ccco2)C(Cl)(Cl)Cl)cc1` (stereo not drawn), the entry is “inactive”.
Turning to `c1ccc(N2CCN(c3nc4ccccc4[nH]3)CC2)nc1`, the compound was classed as inactive.
Take `Cc1nn(-c2nc3ccccc3[nH]2)c(N)c1-c1ccccc1`: the compound was called inactive.
In the case of `Cn1cnc2cc(NC(=O)c3cccs3)ccc21` it was “inactive”; in that of `N#CC(C(=O)C12CC3CC(CC(C3)C1)C2)c1nc2ccccc2[nH]1` (stereo not drawn), “inactive”.
As for `O=C(Nc1ccc2c(c1)nc1n2CCN(Cc2ccccc2)C1)c1cccs1`, the entry is “inactive”; as for `COc1ccc(NC(=O)Cn2c(=O)oc3cc(S(=O)(=O)N4CCCC4)ccc32)c(OC)c1`, “inactive”.
Turning to `COc1cc(CNC(=O)CCC(=O)N2C[C@H]3C[C@H](C2)c2cccc(=O)n2C3)cc(OC)c1OC`, the outcome was inactive.
As for `Cc1ccc(/C=N/NC(=O)CSc2nc3ccccc3n2C)s1`, the entry is “inactive”.
Turning to `CC(C)c1ccc(NC(=O)CSc2nnc(-c3ccccn3)n2C)cc1`, the outcome was inactive.
As for `COc1ccccc1C(=O)NNC1=C(C(=O)C(F)(F)F)CCC1`, the entry is “inactive”.
Regarding `COc1nc(N(C#N)CC(N)=O)nc(N2CCCC2)n1`, the compound was classed as inactive.
Consider `CC1CCN(CC(CS(=O)(=O)c2ccc([N+](=O)[O-])cc2)N2CCC(C)CC2)CC1` (stereo not drawn), for which the outcome was inactive.
Regarding `O=c1c2cnn(-c3ccccc3)c2ncn1CCc1ccccc1`, the compound was classed as inactive.
In the case of `COc1cccc(-c2nc(CS(=O)CC(=O)NCCCOC(C)C)c(C)o2)c1` (stereo not drawn) it was “inactive”.
As for `O=C(N/N=C/c1ccc(N2CCCC2)c([N+](=O)[O-])c1)c1cccnc1`, the outcome was inactive.
For the compound `Cc1ccsc1/C=N/NC(=O)c1ccncc1`, the outcome was inactive.
`Cc1cc(C)n(-c2nc3ccccc3nc2N2CCN(C(=O)c3ccc(F)cc3)CC2)n1`: the compound was classed as inactive.
For the compound `CSc1nnc(-c2cccc(NC(=S)NN)c2)o1`, the result was inactive.
Turning to `Cc1cccc(-n2ccnc2CN2CCN(C3CCCC3)C(CCO)C2)c1` (stereo not drawn), the compound was called inactive.
As for `O=C(c1ccccc1F)N1C(=O)c2cccc3cccc1c23`, the entry is “inactive”; as for `C[N+](C)(CCCCCC[N+](C)(C)CCCN1C(=O)c2cccc3cccc(c23)C1=O)CCCN1C(=O)c2cccc3cccc(c23)C1=O`, “inactive”; as for `Cc1ccc(/C=N/n2c(C)nc3ccccc3c2=O)s1`, “inactive”.
As for `Cc1ccc(-c2[nH]ncc2/C=N/n2c(C)nc3ccccc3c2=O)cc1`, the entry is “inactive”; as for `CCc1ccccc1NC(=O)c1onc(C)c1Cl`, “inactive”; as for `CCCN(CCC)CCNC(=O)C1CCN(Cc2nc(-c3ccc(Cl)cc3)oc2C)CC1`, “inactive”.
For the compound `Cc1onc(-c2ccccc2Cl)c1C(=O)NNC(=O)C1CCN(Cc2ccccc2)CC1`, the outcome was inactive.
On to `O=C(/C=C/c1ccccc1)NC(=S)N1CCSCC1`, for which the compound was classed as inactive.
In the case of `O=C(/C=C/c1ccccc1)OCc1cnc(Cl)s1` it was “inactive”; in that of `COC(=O)c1cc2nc(-c3ccccc3)cc(C)n2n1`, “inactive”; in that of `CCC(C)n1c(SCC(=O)NCc2ccco2)nnc1-c1cccc(S(=O)(=O)N2CCOCC2)c1` (stereo not drawn), “inactive”.
Regarding `COC(=O)c1ccccc1NC(=O)CSc1ncn[nH]1`, the compound was classed as inactive.
As for `COc1cccc(C(=O)Nc2cccc(SC)c2)c1`, the entry is “inactive”.
As for `CSc1cccc(NC(=O)/C=C/c2ccco2)c1`, the entry is “inactive”.
In the case of `Cc1ccc(-c2c[n+](Cc3ccc(Cl)c(Cl)c3)c3n2CCC3)cc1`, the compound was called inactive.
For `CC1CCCC(NC(=O)COC(=O)Cc2c[nH]c3ccccc23)C1C` (stereo not drawn), the outcome was inactive.
As to `CCC(=O)Nc1nc(C)c(C(=O)N2CCCCC2)s1`, the compound was called inactive.
As for `CC(/C=C\c1cccnc1)=C/C(=O)O`, the entry is “inactive”; as for `O=C(N/N=C/c1cccnc1)c1ccc(F)cc1`, “inactive”.
As for `Cc1ccc(C(C)C)c(OCCNC(=O)c2ccccc2O)c1`, the entry is “inactive”.
In the case of `O=C(Nc1ncccc1O)c1c(O)c2ccccc2[nH]c1=O`, the result was inactive.
For `CCC(Sc1nccn1C)C(=O)Nc1nnc(C)s1` (stereo not drawn), the result was inactive.
With `Cc1ccc(-c2noc(CN3CCCCC3)n2)cc1`, the outcome was inactive.
For `OCCN1CCN(Cc2cc(Cl)c3cccnc3c2O)CC1`, the result was inactive.
As for `Cc1nc(N2CCOCC2)c2c(C)c(C(=O)Nc3ccccc3C(F)(F)F)sc2n1`, the entry is “inactive”; as for `O=c1c2ccccc2nc(COc2ccccc2)n1/N=C/c1ccc(O)cc1O`, “inactive”; as for `CCn1c(SCC(=O)Nc2oc(-c3ccccc3)c(-c3ccccc3)c2C#N)nnc1-c1ccco1`, “inactive”.
For `CCCC(CCC)C(=O)NCCN1CCOCC1`, the outcome was inactive.
Take `COc1cccc(-c2ccc(SCc3ccccn3)nn2)c1`: the compound was classed as inactive.
As for `Fc1ccc(/C=N/Nc2nc3ccccc3[nH]2)cc1F`, the entry is “inactive”.
In the case of `CC1CCN(CCOCCOc2ccc(Br)cc2Cl)CC1` it was “inactive”; in that of `COC(=O)c1cc2sccc2n1Cc1nc(-c2ccc(OC)cc2)oc1C`, “inactive”.
Take `Oc1c(CN2CCN(c3ccccn3)CC2)cc(Cl)c2cccnc12`: the compound was classed as inactive.
As for `Cc1cc2cc(CNC(=O)C(C)Oc3ccccc3)ccc2n1C` (stereo not drawn), the entry is “inactive”; as for `CNCCCC1c2ccccc2C=Cc2ccccc21`, “inactive”; as for `COc1cc(OC)c(C2CC(=O)N3CN(c4ccccc4)CSC3=C2C#N)cc1OC` (stereo not drawn), “inactive”.
Consider `COc1ccccc1-c1nc(C(F)(F)F)c(OC)o1`, for which the compound was called inactive.
In the case of `Cc1nc(C)c(-c2ccc(SCc3ccccc3F)nn2)s1` it was “inactive”; in that of `NC(=O)c1cc(S(=O)(=O)Nc2cccc(F)c2)co1`, “inactive”.
On to `Cc1c(/C=N/NC(=O)c2sc3ccccc3c2Cl)cnn1C`, for which the compound was called inactive.
As for `COc1ccc(C(=O)N/N=C/c2cccnc2)cc1`, the entry is “inactive”; as for `CCn1ncc(/C=N\NC(=O)c2csc3ccccc23)c1C`, “inactive”; as for `O=C(NC1=NCCS1)c1cccc2ccccc12`, “inactive”.
In the case of `O=C(NC1CC1)C1CCN(C2CCN(C(=O)Cc3ccc(F)cc3)CC2)CC1` it was “inactive”; in that of `CN1C(=O)N2CN(C3CCCCC3)CN3C(=O)N(C)C1C23` (stereo not drawn), “inactive”; in that of `CCn1nccc1C(=O)Nc1cc(Cl)cc(Cl)c1`, “inactive”.
Take `CCOC(=O)N1CCN(CCC(=O)c2ccc(Br)cc2)CC1`: the call was inactive.
Take `O=C(CCN1CCC(c2ccccc2)C1)c1ccc2c(c1)OCCO2` (stereo not drawn): the compound was classed as inactive.
For the compound `O=C(c1cccs1)N1CCC(N2CCN(c3ccccc3)CC2)CC1`, the compound was classed as inactive.
In the case of `O=C(C[n+]1cn(C(F)F)c2ccccc21)c1ccc(Br)cc1` it was “inactive”; in that of `O=C(CCN1CCN(c2ccccc2)CC1)c1ccc(Cl)cc1`, “inactive”; in that of `COc1ccc(C(=O)N2CCN(C(=O)Cc3ccccc3)CC2)cc1OC`, “inactive”.
On to `CCOC(=O)N1CCN(CC(=O)Nc2ccc(F)cc2F)CC1`, for which the outcome was inactive.
On to `O=c1[nH]n(-c2ccccc2)c(=O)c2ccccc12`, for which the outcome was inactive.
In the case of `CCOc1ccc(S(=O)(=O)N2CCC(C(=O)NCCN3CCOCC3)CC2)cc1C` it was “inactive”.
With `O=c1c2ccccc2ncn1Cc1ccc(Cl)cc1`, the call was inactive.
In the case of `CCc1ccc(C(=O)CC2(O)C(=O)N(CN3CCOCC3)c3ccccc32)cc1` (stereo not drawn) it was “inactive”; in that of `CC(=O)C1=C(O)C(=O)N(CCN2CCOCC2)C1c1ccccc1` (stereo not drawn), “inactive”; in that of `CCC[C@H](CN[C@@H](CNC)[C@H](C)CC)NCCc1cc(C(F)(F)F)cc(C(F)(F)F)c1`, “inactive”.
`O=C(COC(=O)/C=C/c1cccc(C(F)(F)F)c1)NCc1ccccc1`: the compound was called inactive.
In the case of `COc1cc2c3cc1Oc1cc(ccc1O)C[C@@H]1c4c(cc(OC)c(O)c4Oc4ccc(cc4)C[C@H]3N(C)CC2)CCN1C`, the result was inactive.
In the case of `Cc1ccc(C(C[N+](=O)[O-])n2nc(C)cc2C)cc1` (stereo not drawn) it was “inactive”.
Consider `CCN1C(=O)NC(c2ccccc2)C1=O` (stereo not drawn), for which the call was inactive.
As to `CCN(CC)CCCCCCCCOC(=O)c1cc(OC)c(OC)c(OC)c1`, the call was inactive.
For the compound `COc1cc(C(c2nnnn2C2CCCC2)N2CCN(C)CC2)cc(OC)c1OC` (stereo not drawn), the call was inactive.
Take `O=S1(=O)CC=C(CSc2nc3ccccc3[nH]2)C1`: the result was inactive.
With `Cc1ccnc(NS(=O)(=O)c2ccc(N=CC3=C(O)CC(C)(C)CC3=O)cc2)n1`, the outcome was inactive.
For `Cc1ccc(-n2[nH]c(C)c(C=NCc3ccncc3)c2=O)cc1`, the call was inactive.
As for `CCC(Oc1ccccc1)C(=O)Nc1nnc(S(=O)(=O)N2CCCCC2)s1` (stereo not drawn), the entry is “inactive”; as for `CCOc1ccc(C2CC(=O)NC(SCC(=O)OC)=C2C#N)cc1` (stereo not drawn), “inactive”.
